Counter-ions that a name gives are not always drawn. Out of some 2,100 compounds screened, about 180 (8.6%) showed an effect of 50% or more. Only a selection was taken, and strong results are over-represented in it overall.
System: MOLM1 and UCSD/AML1 (averaged)
Assay: cell viability relative to DMSO control (POC); higher = less growth inhibition
Conditions: 1 µM; 72 h
Description: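 Primary viability screen in the 3q26 EVI1-high AML cell lines MOLM1 and UCSD/AML1 (1.5e3 cells/well, 384-well), compounds at 1 uM for 72 h. ATP CellTiter-Glo read-out given as percent of viable cells over DMSO control (POC), averaged over duplicates. DMSO was the negative control and 5 uM etoposide the positive control. This mapping covers the MicroSource Spectrum and Selleck anticancer libraries (drug names).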

| SMILES | cell viability [%] |
| --- | --- |
| COc1cc(O)cc(OC)c1OC | 95.9 |
| COC(=O)/C(=C1/OC(=O)C(c2ccccc2)=C1O)c1ccccc1 | 102 |
| Cc1cc(Nc2cc(N3CCN(C)CC3)nc(Sc3ccc(NC(=O)C4CC4)cc3)n2)n[nH]1 [VX-680 (MK-0457, Tozasertib)] | 22 |
| Cc1cc(Nc2cc(N3CCN(C)CC3)nc(/C=C/c3ccccc3)n2)n[nH]1 | 19.9 |
| C[C@@H](N)[C@H]1CC[C@H](C(=O)Nc2ccncc2)CC1 | 102 |
| COc1cc2oc3cc(OC)c(OC)c(CC=C(C)C)c3c(=O)c2c(OC)c1CC=C(C)C | 104 |
| O=c1cc(-c2ccccc2)oc2cc(O)c(O)c(O)c12 | 86 |
| CC1(C)C(O[C@@H]2OC[C@@H](O)[C@H](O)[C@H]2O)CC[C@]23CC24CC[C@]2(C)[C@@H]([C@@]5(C)CC[C@@H](C(C)(C)O)O5)[C@H](O)C[C@@]2(C)C4C[C@@H](O[C@@H]2O[C@H](CO)[C@@H](O)[C@H](O)[C@H]2O)C13 (stereo not given in full) | 91.9 |
| CC(C)[C@@H]1CC[C@@H](C)C[C@H]1OC(=O)c1ccccc1 | 109 |
| NC(=O)NCCC[C@H](N)C(=O)O | 93.7 |
| C=CCCCCCCCCCCCc1ccco1 | 109 |
| Nc1cc(C(F)(F)F)c(-c2cc(N3CCOCC3)nc(N3CCOCC3)n2)cn1 | 26.9 |
| COc1c(CC(=O)c2cc3c(cc2O)OC(C)(C)C(O)C3)ccc2c1C=CC(C)(C)O2 (stereo not given) | 98 |
| N[C@@H](C(=O)O)[C@@H](O)[C@H](O)[C@H](O)CO | 106 |
| CCNC(=O)CC[C@H](N)C(=O)O | 92.2 |
| Cc1ccc(NC(=O)c2ccc(CN3CCN(C)CC3)cc2)cc1Nc1nccc(-c2cccnc2)n1 [Imatinib Mesylate] | 37.8 |
| Cc1cccc(Nc2nc(-c3ccncc3)cs2)c1 | 98.9 |
| Cc1ccc(NC(=O)c2ccc(CN3CCN(C)CC3)cc2)cc1Nc1nc(-c2cccnc2)cs1 [Masitinib (AB1010)] | 25.7 |
| Cc1cn(-c2cc(NC(=O)c3ccc(C)c(Nc4nccc(-c5cccnc5)n4)c3)cc(C(F)(F)F)c2)cn1 [Nilotinib (AMN-107)] | 50.6 |
| CO[C@H]1[C@H](O)[C@@H](O)[C@H](O)[C@H](O)[C@H]1O | 95.8 |
| COc1ccc2c(=O)c(OC)c(-c3ccccc3)oc2c1 | 89.8 |
| COc1cc(-c2coc3cc(OC)c(OC)c(OC)c3c2=O)cc(OC)c1OC | 96 |
| C=C1/C(=C\C=C2/CCC[C@]3(C)[C@@H]([C@H](C)/C=C/[C@H](C)C(C)C)CC[C@@H]23)C[C@@H](O)C[C@@H]1O [Doxercalciferol (Hectorol)] | 99.3 |

| SMILES | cell viability [%] |
| --- | --- |
| CC(=O)NCCc1ccc(O)c(-c2c(O)c(O)c3c(c2O)C(=O)c2c(cc(O)c(C(=O)O)c2C(=O)O)C3=O)c1 | 102 |
| COc1cc(OC)c2c(=O)cc(-c3ccccc3)oc2c1 | 90.2 |
| C/C1=C\CCC(=O)C2CC(C)(C)C2CC1 (stereo not given) | 93.3 |
| Cc1cc(O)c2c(c1O)C(=O)c1c(O)cc(C)c(O)c1C2=O | 94.1 |
| COc1c2ccoc2cc2oc(C)cc(=O)c12 | 104 |
| Cn1cnc2c(F)c(Nc3ccc(Br)cc3Cl)c(C(=O)NOCCO)cc21 [AZD6244 (Selumetinib)] | 15.5 |
| C#CCCCCCCCCCCCC(O)CC(O)CO (stereo not given) | 55.1 |
| CC1(C)C=Cc2cc3ccc(=O)oc3cc2O1 | 107 |
| CN(C)CC(=O)OC[C@@H](O)[C@@H](O)[C@H](O)[C@@H](O)C(=O)O | 108 |
| CNCc1ccc(-c2[nH]c3cc(F)cc4c3c2CCNC4=O)cc1 | 89.1 |
| CC(C)Cn1cnc2c(N)nc3ccccc3c21 [Imiquimod] | 47.9 |
| Nc1c2ccccc2nc2ccccc12 | 65 |
| CCCCCCCCc1ccc(CCC(N)(CO)CO)cc1 [Fingolimod (FTY720)] | 76.7 |
| CCCCOc1ccc(CC(=O)NO)cc1 | 115 |
| CCCCCCCCCc1ccc(OCCOCCOCCOCCOCCOCCOCCOCCOCCO)cc1 | 37.9 |
| COc1ccc2c(c1)OC1(O)COc3cc(OC)c(OC)cc3C1=C2 (stereo not given) | 102 |
| CC1=CCc2c(cc3oc(C)cc(=O)c3c2O)OC1 | 90.4 |
| CCC(=O)O[C@H]1CC[C@H]2[C@@H]3CCc4cc(O)ccc4[C@H]3CC[C@]12C | 95.4 |
| COc1cc(NS(C)(=O)=O)ccc1Nc1c2ccccc2nc2ccccc12 | 12.8 |
| CS(=O)(=O)Nc1ccc([N+](=O)[O-])cc1Oc1ccccc1 | 96.7 |
| CC(=O)Oc1cc(C)c2c(c1C=O)Oc1c(c(C)c(OC(C)=O)c3c1C(OC(C)=O)OC3=O)OC2=O (stereo not given) | 106 |
| CC1(C)C[C@@H]2C(=O)CC[C@H]3O[C@]3(C)CC[C@H]21 | 104 |
| CC(=O)O[C@@H]1C=C[C@]2(C)C(C[C@@H](OC(C)=O)[C@]3(C)C4=CC(=O)O[C@H](c5ccoc5)[C@@]4(C)CCC23)C1(C)C (stereo not given in full) | 94.4 |

| SMILES | cell viability [%] |
| --- | --- |
| COc1ccc(-c2cc(=O)c3c(OC(C)=O)cc(OC(C)=O)cc3o2)cc1 | 96.9 |
| Oc1ccc([C@H]2Oc3cc(O)cc(O)c3C[C@H]2O)cc1 | 102 |
| CCCCCCc1ccc(O)cc1O.Nc1c2ccccc2nc2ccccc12 | 46.4 |
| CCCCCCc1ccc(O)cc1O | 98.6 |
| Nc1c2c(nc3ccccc13)CCCC2 | 105 |
| CC(=O)O[C@@H]1CC(=O)[C@@]2(C)C(CC(=O)[C@]3(C)C2CC[C@@]2(C)[C@H](c4ccoc4)OC(=O)C4OC423)C1(C)C (stereo not given in full) | 100 |
| O=c1oc2ccccc2c(O)c1Cc1c(O)c2ccccc2oc1=O | 98.1 |
| O=C(O)/C=C/c1ccccc1 | 105 |
| O=C(O)/C=C/C=C/c1ccccc1 | 121 |
| O=C(/C=C/c1cccc(S(=O)(=O)Nc2ccccc2)c1)NO [Belinostat (PXD101)] | 1.86 |
| COc1ccc2c(c1)OCc1c-2oc2cc(OC)ccc12 | 99 |
| O=C(Nc1ccc(OC(F)(F)F)cc1)c1sccc1NCc1ccnc2ccccc12 | 64.7 |
| COc1ccc2c(c1)O[C@@H]1COc3cc(OC)c(OC)cc3[C@@H]1C2=O | 102 |
| C=C(C)[C@@H]1CC=C(CO)CC1 | 88.1 |
| Cc1cc(=O)oc2cc(O)c(O)cc12 | 98.5 |
| OC[C@H]1O[C@@H](n2cnc3c(NCc4ccco4)ncnc32)[C@H](O)[C@@H]1O | 5.88 |
| Nc1ncnc2c1ncn2[C@@H]1O[C@H](CO)[C@@H](O)[C@@H]1O | 93.9 |
| Nc1ncnc2c1ncn2[C@@H]1O[C@H](CO)[C@@H](O)[C@H]1O | 105 |
| CC(C)CCCC(C)C1CCC2C3=CCC4CC(O)CCC4(C)C3CCC21C (stereo not given) | 93 |
| COC(=O)CC[C@@H](C)[C@H]1CC[C@H]2[C@@H]3CC[C@@H]4C[C@H](O)CC[C@]4(C)[C@H]3C[C@H](O)[C@]12C | 97.4 |
| N=C(N)NCCCCNC(=N)N | 102 |
| COc1ccc(-c2coc3c(O)c(O)c(OC)cc3c2=O)cc1 | 111 |
| COc1c(O)cc2c(-c3ccccc3)cc(=O)oc2c1OC | 92.8 |

| SMILES | cell viability [%] |
| --- | --- |
| COC(=O)Nc1nc2cc(Sc3ccccc3)ccc2[nH]1 | 41.9 |
| CCCSc1ccc2[nH]c(NC(=O)OC)nc2c1 | 12.4 |
| COC(=O)[C@@H]1OC(=O)C2OC23[C@@]1(C)CCC1[C@]2(C)C(C[C@@H](O)[C@]13C)C(C)(C)[C@H](OC(C)=O)C[C@@H]2OC(C)=O (stereo not given in full) | 111 |
| O=C(O)CCCN1C(=O)c2cccc3cccc(c23)C1=O | 103 |
| COc1cc2cc3c4cc(OC)c(OC)cc4cc[n+]3c(C)c2cc1OC | 99.6 |
| C[C@H]1[C@H](C)CC[C@]2(C(=O)O)CC[C@]3(C)C(=CC[C@@H]4[C@@]5(C)C[C@@H](O)[C@H](O)[C@@](C)(CO)[C@@H]5[C@H](O)C[C@]43C)[C@H]12 | 86.8 |
| O=C(Nc1ccccc1-c1cn2c(CN3CCNCC3)csc2n1)c1cnc2ccccc2n1 | 95.6 |
| COc1cc(OC)c2c(=O)c(-c3ccc4c(c3)OCO4)coc2c1 | 127 |
| COC(=O)C[C@H]1C(C)(C)[C@@H](O)[C@@H]2CC3=C4CC(O)O[C@@H](c5ccoc5)[C@]4(C)CCC3[C@@]1(C)C2=O (stereo partly drawn) [3,16-DIDEOXYMEXICANOLIDE-3beta-DIOL] | 86.1 |
| C#Cc1cccc(Nc2ncnc3cc(OC)c(OCCCCCCC(=O)NO)cc23)c1 | 22.2 |
| C#Cc1cccc(Nc2ncnc3cc(OCCOC)c(OCCO)cc23)c1 [OSI-420 (Desmethyl Erlotinib)] | 42.9 |
| C#Cc1cccc(Nc2ncnc3cc(OCCOC)c(OCCO)cc23)c1 | 65.1 |
| COc1cc2c(N3CCN(C(=O)Nc4ccc(OC(C)C)cc4)CC3)ncnc2cc1OCCCN1CCCCC1 [Tandutinib (MLN518)] | 73.6 |
| COc1cc2ncnc(Nc3cccc(Br)c3)c2cc1OC | 61.8 |
| COc1ccc(-c2cc(=O)c3c(O)cc(OC)cc3o2)cc1 | 110 |
| CC(=O)C12OC(C)(c3ccccc3)OC1CC1C3CCC4=CC(=O)CCC4(C)C3CCC12C (stereo not given) | 89.4 |
| CCC(C)C(=O)OC1[C@@H]2CC3=C4CC(=O)O[C@@H](c5ccoc5)[C@]4(C)CCC3[C@@](C)(C2=O)[C@@H](CC(=O)OC)C1(C)C (stereo not given in full) | 99.4 |
| CC(C)CCC[C@@H](C)[C@H]1CC[C@H]2[C@@H]3C[C@@H](O)[C@@]4(O)C[C@@H](O)CC[C@]4(C)[C@H]3CC[C@]12C [CHOLESTAN-3beta,5alpha,6beta-TRIOL] | 102 |
| CC(=O)O[C@H]1CC[C@]2(C)C(C[C@@H](OC(C)=O)[C@]3(C)C4=CC(=O)O[C@H](c5ccoc5)[C@@]4(C)CCC23)C1(C)C (stereo partly drawn) [3-DEOXO-3beta-ACETOXYDEOXYDIHYDROGEDUNIN] | 92.3 |
| CC(C)c1cc(-c2n[nH]c(=O)n2-c2ccc3c(ccn3C)c2)c(O)cc1O [Ganetespib (STA-9090)] | 2.49 |
| CC(=O)O[C@H]1C[C@@H](O)C(C)(C)[C@@H]2C[C@@H](OC(C)=O)[C@]3(C)[C@H](CC[C@@]4(C)[C@@H](c5ccoc5)OC(=O)[C@H]5O[C@@]534)[C@@]12C | 104 |

Reference: the supplement of paper PMC11150407
